Assay results published in PubChem BioAssay (NCI).
Where “and” joins values, the source holds several entries; their conditions need not be identical. Identical values can stand only once. About 83,000 compounds went through this panel and 20% of them were active in at least one assay; those are over-represented in the sample as a whole.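 Activity criterion: percent growth below 10, measured after cells in 96-well plates were exposed to a single compound concentration for 48 hours.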

Legend:
Assay in all cases: NCI-60 one-dose screen, 48 h (100 = growth as untreated, 0 = no growth, -100 = all killed)
[1] = test system: SK-MEL-2 melanoma; conditions: 10 µM unless noted
[2] = test system: EKVX NSCLC; conditions: 10 µM
[3] = test system: SN12C renal; conditions: 10 µM unless noted
[4] = test system: UO-31 renal; conditions: 10 µM unless noted
[5] = test system: TK-10 renal; conditions: 10 µM unless noted
[6] = test system: ACHN renal; conditions: 10 µM unless noted
[7] = test system: CAKI-1 renal; conditions: 10 µM unless noted
[8] = test system: A498 renal; conditions: 10 µM unless noted
[9] = test system: CCRF-CEM leukemia; conditions: 10 µM
[10] = test system: MOLT-4 leukemia; conditions: 10 µM unless noted
[11] = test system: SR leukemia; conditions: 10 µM unless noted
[12] = test system: RPMI-8226 leukemia; conditions: 10 µM unless noted
[13] = test system: OVCAR-8 ovarian; conditions: 10 µM unless noted
[14] = test system: OVCAR-5 ovarian; conditions: 10 µM unless noted
[15] = test system: OVCAR-4 ovarian; conditions: 10 µM unless noted
[16] = test system: SK-OV-3 ovarian; conditions: 10 µM unless noted
[17] = test system: IGROV1 ovarian; conditions: 10 µM unless noted
[18] = test system: OVCAR-3 ovarian; conditions: 10 µM unless noted
[19] = test system: NCI/ADR-RES ovarian; conditions: 10 µM unless noted
[20] = test system: HS 578T breast; conditions: 10 µM unless noted

Measured: growth

CCN(CCNS(C)(=O)=O)c1ccc(N)c(C)c1
inactive: [1] 21.6% | [2] 88.9% | [3] 88.1% and 93.5% | [4] 42.2% | [5] 55.8% and 17.7% | [6] 27.9% and 76.2% | [7] 39.4% and 73.2% | [8] 104% and 94.2% | [9] 35.7% | [10] 66.3% and 96.3% | [11] 94.9% | [12] 59.9% and 110% | [13] 78.1% and 97.5% | [14] 115% and 109% | [15] 69.6% and 102% | [16] 98.6% and 96% | [17] 70.3% and 68.9% | [18] 25.5% and 77.8% | [19] 90.2% and 96.9%

NC1CCC(C(=O)O)CC1 (stereo not drawn)
inactive: [1] 104% and 102% | [2] 103% and 105% | [3] 97% and 103% | [4] 105% and 87% | [5] 97.7% and 102% | [6] 106% and 105% | [7] 96.7% and 90.7% | [8] 94.7% and 86.6% | [9] 80.9% and 79.5% | [10] 107% and 98% | [11] 111% and 105% | [12] 93.2% and 75.8% | [13] 109% and 113% | [14] 93.9% and 100% | [16] 101% and 106% | [17] 115% and 111% | [18] 103% and 107% | [20] 86.4% and 94.8% | [19] 110% and 107%

CCCCNc1ccc(Nc2ccccc2)cc1
inactive: [1] 87.3% | [2] 37% | [3] 71.9% | [4] 86.6% | [5] 73.6% | [6] 77.6% | [7] 94.6% | [8] 82.7% | [9] 24.5% | [10] 84.6% | [11] 62.3% | [13] 74.2% | [14] 103% | [17] 58.7% | [18] 66% | [20] 105% | [19] 86.4%

CC(C)NC(=O)N/C=C(\C#N)C(N)=O
inactive: [1] 101% | [2] 97.2% | [3] 99.1% | [4] 87.8% | [5] 99.7% | [6] 94.8% | [7] 81.5% | [8] 112% | [9] 114% | [10] 106% | [11] 100% | [12] 116% | [13] 109% | [14] 92.5% | [16] 104% | [17] 102% | [18] 105% | [19] 100%

COc1ccc(C(=O)CC(c2ccccc2)C(C#N)c2ccccc2)cc1 (stereo not drawn)
inactive: [1] 71.6% | [2] 84.9% | [3] 86.8% | [4] 69.2% | [5] 88% | [6] 88.8% | [7] 74.2% | [8] 86.5% | [9] 84.1% | [10] 76.4% | [11] 73.8% | [12] 72.6% | [13] 86% | [14] 110% | [16] 102% | [17] 102% | [18] 82.4% | [19] 84.2%

c1ccc2c(c1)OC1OC2Oc2ccccc21
inactive: [1] 87.7% | [2] 105% | [3] 98.9% | [4] 90.1% | [5] 97.6% | [6] 101% | [7] 113% | [8] 117% | [9] 97.6% | [10] 95.4% | [11] 76.1% | [13] 104% | [14] 103% | [16] 102% | [17] 97% | [18] 101% | [19] 95.7%
